# Bioassay records: PubChem BioAssay, NMMLSC
# Cdc42 wt: modulators of GTP binding to wildtype Cdc42, primary screen, biochemical, multiplex bead flow cytometry, Bodipy-GTP. Cell division control protein 42 homolog (Homo sapiens), P60953. 190,000 tested, 0.2% active. percent activity (GTP binding), % at 10 µM. GST-Cdc42 beads; actives lie on both sides;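 active = percent activity GTP binding at least 20 points away from the 100% baseline, either down as inhibitor or up as activator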;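 note: median bead fluorescence of bound Bodipy-FL-GTP at 100 nM; 0% = excess unlabeled GTP control and 100% = no compound control; below 100% means less GTP binding so inhibitor and above means activator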
# Target sequence (P60953 whole entry, looked up): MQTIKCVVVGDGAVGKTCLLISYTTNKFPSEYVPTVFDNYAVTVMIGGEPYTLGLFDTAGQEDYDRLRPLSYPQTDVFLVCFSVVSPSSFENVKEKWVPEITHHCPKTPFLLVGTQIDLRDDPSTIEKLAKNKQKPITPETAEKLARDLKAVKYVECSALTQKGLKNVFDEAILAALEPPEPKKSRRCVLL
# Rac1 wt modul: wildtype Rac1 GTP binding modulators, primary screen, biochemical, GST-Rac1 beads, flow cytometry, multiplex. fluorescent GTP binding; actives lie on both sides; 0 = cold GTP competed, 100 = untreated. 190,000 tested, 0.27% active. Ras-related C3 botulinum toxin substrate 1 (Homo sapiens), P63000. GTP binding activity (% of control), % at 10 µM;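 active = GTP binding activity at least 20 points away from the 100% control level, either lower or higher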
# Rab7 wt GTP bind: modulators of GTP binding to Rab7, primary screen, biochemical, wildtype, multiplex bead flow cytometry | Rab7 GTPase wild type (dog), Bodipy-FL-GTP binding | GST-Rab7 beads, fluorescent GTP binding; actives lie on both sides; untreated = 100%, excess cold GTP = 0% | GTP binding activity (percent of control), % at 10 µM | 190,000 tested, 0.055% active | AID 758, 2007;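 active = fluorescent GTP binding to Rab7 beads changed by at least 20 points from the 100% baseline, either direction, mostly lower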;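 note: median green fluorescence of bound Bodipy-FL-GTP per Rab7 bead population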
# Rac1 act GTP bind: GTP binding modulators of activated mutant Rac1, primary screen, biochemical, bead-based flow cytometry, multiplex, fluorescent GTP; Ras-related C3 botulinum toxin substrate 1 (Homo sapiens), P63000; GST-Rac1 activated beads; actives lie on both sides; 100% means binding = to untreated wells; percent activity (GTP binding), % at 10 µM; 190,000 tested, 0.11% active;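 active = GTP binding at least 20 percentage points away from the 100% baseline, in either direction, so actives lie on both sides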
# HRas wt GTP: modulators of GTP binding to HRas wildtype, primary screen, biochemical, bead-based flow cytometry, multiplex; GTPase HRas (Homo sapiens), P01112; GST-Ras wt beads, Bodipy-FL-GTP binding; actives lie on both sides; GTP binding activity, % at 10 µM; 190,000 tested, 0.14% active;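 active = GTP binding activity at least 20% away from the 100% baseline, either lowered as inhibitor or raised as activator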;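 note: 0% = unlabeled GTP competition control and 100% = no-compound control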
# Target sequence (P01112 whole entry, looked up): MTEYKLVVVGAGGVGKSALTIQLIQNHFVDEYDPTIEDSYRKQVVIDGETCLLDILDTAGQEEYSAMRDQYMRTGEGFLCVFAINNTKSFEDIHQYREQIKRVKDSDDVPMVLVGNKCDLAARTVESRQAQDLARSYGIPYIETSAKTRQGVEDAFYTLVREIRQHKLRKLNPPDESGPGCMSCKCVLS
# Rab2 wt GTP: modulators of GTP binding to Rab2A wildtype, primary screen, biochemical, dog, bead-based flow cytometry, multiplex; Ras-related protein Rab-2A (Canis lupus familiaris), P61105; GST-Rab2 wt beads, Bodipy-GTP binding; GTP binding activity, % at 10 µM; 190,000 tested, 0.19% active; AID 760, 2007;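 active = GTP binding activity at least 20 points away from 100%, either lowered or raised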;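 note: 0% = beads with excess unlabeled GTP and 100% = no-compound control corrected for plate trend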
# * = called active by the depositor; [ ] = remark or other dose. This is a sample that favours compounds with a hit; in the whole collection about 0.4% have one here.
SMILES,Cdc42 wt,Rac1 wt modul,Rab7 wt GTP bind,Rac1 act GTP bind,HRas wt GTP,Rab2 wt GTP
Cc1cc2ncn(CCC(=O)NC3CCCC3)c2cc1C,99,96,106,94,100,99
Cc1cc[n+](-c2ccccc2)c2ccccc12,97,102,104,96,97,97
Cc1noc(N)c1C1(O)C(=O)Nc2c(Cl)cc(Cl)cc21 (stereo unspecified),90,95,101,94,94,97
Cc1ccc2c(c1)c1nnc(SCC(=O)Nc3cccc(Cl)c3C)nc1n2CC(=O)O,82,74*,89,83,82,83
COc1ccc(C)cc1NC(=O)c1cc2c(CO)cnc(C)c2oc1=N,95,100,100,95,98,98
O=C(NCc1ccc2c(c1)OCO2)c1ccc(CSCc2cccc(Cl)c2)o1,79*,83,88,82,82,80
Cc1ccc(S(=O)(=O)N(C)C)cc1NC(=O)COC(=O)c1ccc(Cl)cc1,113,144*[activator],109,109,105,108
CCNC(=S)Nc1ccc(S(=O)(=O)Nc2cc(C)nc(C)n2)cc1,99,99,106,96,100,100
O=C(NCc1cccs1)c1cnc2ccccn2c1=O,101,103,100,96,99,98
O=C(NNc1nc(-c2ccccc2)c2cc(Br)ccc2n1)c1ccc(S(=O)(=O)N2CCOCC2)cc1,82,67*,84,87,81,75*
COCCNC(=S)Nc1cc(OC)c(OC)cc1C#N,60*,57*,86,80,67*,59*
COc1ccc(/C=N/NC(=S)Nc2cc(S(=O)(=O)N3CCOCC3)ccc2N2CCOCC2)cc1O,116,136*[activator],119,114,117,116
O=c1c2ccccc2nc2ccc(NCc3ccco3)nn12,87,93,93,92,82,79*
CSc1ncccc1C(=O)NC(C)C1CC2CCC1C2 (stereo unspecified),95,99,101,97,98,96
FC(F)(F)c1ccc(C2NCCc3sccc32)cc1 (stereo unspecified),97,97,103,96,100,97
Cc1ccc(-c2nnc3c4ccccc4c(C)nn23)cc1S(=O)(=O)N1CCN(CCO)CC1,82,88,86,95,85,79*
Nc1c(S(=O)(=O)c2ccccc2)c2nc3ccccc3nc2n1/N=C/c1cccc(O)c1,74*,88,95,87,73*,70*
CCOc1ccc2nc(SCc3ccc(CC(=O)O)cc3)c(C#N)cc2c1,71*,82,88,76*,84,74*
CCOC(=O)c1c(C)[nH]c(C)c1C(=O)COC(=O)c1ccc(Cl)c(S(=O)(=O)NCc2ccccc2)c1,95,95,98,94,97,95
CCOC(=O)Cn1c(=O)c2c(nc(N3CCCCC3)n2C)n(C)c1=O,123*[activator],142*[activator],107,111,109,109
Cc1cc(Br)ccc1OCCCCN1CCCCC1,94,92,101,94,95,96
Cc1c(NC(=O)CCN2C(=O)c3ccccc3C2=O)c(=O)n(-c2ccccc2)n1C,81,78*,95,84,86,88
CCN=C1SC(CC(N)=O)C(=O)N1CC (stereo unspecified),98,99,100,96,97,97
O=C(Cn1cnc2c(nnn2Cc2ccccc2F)c1=O)NCC1CCCO1 (stereo unspecified),118,120*[activator],109,104,109,126*[activator]
COc1ccc2nc(C)cc(SCC(=O)N/N=C/c3ccc(O)c(O)c3)c2c1,69*,79*,91,82,72*,68*
SMILES,Cdc42 wt,Rac1 wt modul,Rab7 wt GTP bind,Rac1 act GTP bind,HRas wt GTP,Rab2 wt GTP
O=C(O)C1=C[C@H](c2ccc(Br)cc2)C[C@H](OCc2ccc(CO)cc2)O1,71*,75*,94,69*,78*,74*
COc1ccc(-c2csc(C3=C(O)CN(C(C)C)C3=N)n2)cc1OC,73*,73*,97,86,76*,76*
Cn1nc(-c2ccccc2)c(CN2CCN(c3ncccn3)CC2)c1Cl,94,96,96,96,96,96
O=C(O)c1ccccc1OCCOc1ccccc1,138*[activator],157*[activator],123*[activator],132*[activator],123*[activator],130*[activator]
COc1cc(/C=C2/SC(=S)NC2=O)ccc1OS(=O)(=O)c1ccc(C)cc1,98,96,96,98,97,96
Cc1cc(=O)[nH]c2c(N=Nc3ccc(O)cc3)c(N)nn12,60*,56*,84,79*,63*,64*
Cc1cc2nc3c(=O)n(C4CCCCC4)c(=O)[nH]c3nc2cc1N,79*,74*,93,87,76*,73*
CN(C)c1cccc2c(/C=N/O)ccc(N(C)C)c12,95,94,96,93,95,98
O=C1N(Cc2cccnc2)C[C@@H]2C[C@@H](c3ccc4nsnc4c3)N3CCC[C@@]123,98,95,103,95,97,100
CCc1cc(C(=O)N2CCCC(CNS(=O)(=O)c3cccs3)C2)n(C)n1 (stereo unspecified),95,97,96,95,95,95
CC1=NN(c2ccc(Cl)c(C(=O)O)c2)C(=O)/C1=C\c1ccc(-c2ccc(C(=O)O)cc2)o1,87,89,91,87,90,88
Cc1ccc(-n2c(C)nn(Cc3ccc([N+](=O)[O-])cc3)c2=O)cc1,94,99,103,95,101,98
CN1CCS/C1=C/C=C1/SC(=S)N(Cc2ccccc2)C1=O,95,97,100,98,97,99
COc1ccc(OCCN2C(=O)c3ccccc3C2=O)cc1,111,127*[activator],96,107,93,106
Cc1ccc(C(=O)COc2nc(C)nc3ccccc23)cc1,91,95,102,92,97,97
